Results filed as inconclusive are left out. The source made the active and inactive calls. How the source made its calls, unless noted: active means hit-call score of the fitted dose curve at least 0.9, where 1 is the maximum; inconclusive means response in the unintended direction; inactive means score below 0.9.
How the values were obtained:
[1] = STM_H9_OrnithineISnorm_perc: Stemina devTOX quickPredict H9 human embryonic stem cell (hESC)-based Assay for Ornithine (ORN) Metabolite Biomarker, Normalized (AID 2283712; active means hit-call score of the fitted dose curve at least 0.9, where 1 is the maximum; inactive means score below 0.9;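 further: ornithine released into spent medium during last day measured by mass spectrometry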)
Outline: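 Metabolite endpoint from spent media of pluripotent H9 cells treated 72 h with daily re-feeding; ornithine measured by UPLC-HRMS against its 13C spike-in and referenced to the median 0.1% DMSO vehicle response.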

[2] = STM_H9_CystineISnorm_perc: Stemina devTOX quickPredict H9 human embryonic stem cell (hESC)-based Assay for Cystine (CYSS) Metabolite Biomarker, Normalized (AID 2283713; active means hit-call score of the fitted dose curve at least 0.9, where 1 is the maximum; inactive means score below 0.9)
Outline: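 Normalized cystine level in conditioned medium from the final 24h of a 72h treatment of pluripotent H9 cells (daily media and compound renewal). Quantified by UPLC-HRMS with C13-labeled internal standard; scaled to median of 0.1% DMSO vehicle wells.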

[3] = STM_H9_OrnCyssISnorm_ratio: Stemina devTOX quickPredict H9 human embryonic stem cell (hESC)-based Assay for Ornithine (ORN):Cystine (CYSS) Ratio (AID 2283714)
Outline: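 UPLC-HRMS of spent media: ORN/CYSS ratio of internal-standard-normalized percentages, DMSO (0.1%) baseline. Pluripotent H9 hESCs, 72h exposure, daily re-dosing with fresh media; last 24h media collected.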

[4] = read-out: ABC Transporter (ABCB1), ABCB1 (gene 5243); experiment: CLD_ABCB1_48hr: CellzDirect (CLD) Gene Expression Assay for ABC Transporter (ABCB1) at 48 hours (AID 2283695)
Outline: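 ABCB1 mRNA was measured by quantitative nuclease protection assay (chemiluminescence) 48 h after dosing. Human hepatocyte cultures from two separate donors received fresh dosing solutions daily for two days, with 0.2% DMSO as vehicle. Positive-direction fit against DMSO.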

[5] = read-out: glucuronosyltransferase (UGT1A1), UGT1A1 (gene 54658); experiment: CLD_UGT1A1_24hr: CellzDirect (CLD) Gene Expression Assay for glucuronosyltransferase (UGT1A1) at 24 hours (AID 2283696)
Outline: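 UGT1A1 transcript induction was measured by quantitative nuclease protection assay (chemiluminescence) in human hepatocyte cultures 24 h after daily fresh dosing, with 0.2% DMSO as vehicle and baseline.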

[6] = read-out: ABC Transporter (ABCB11), ABCB11 (gene 8647); experiment: CLD_ABCB11_48hr: CellzDirect (CLD) Gene Expression Assay for ABC Transporter (ABCB11) at 48 hours (AID 2283697)
Outline: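 Induction of ABCB11 mRNA relative to 0.2% DMSO, measured at 48 h by qNPA chemiluminescence. Cultured human hepatocytes (two donors) received fresh dosing solutions at several concentrations on two consecutive days.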

[7] = read-out: Cytochrome P450 3A4 (Homo sapiens) (UniProt P08684); experiment: CLD_CYP3A4_48hr: CellzDirect (CLD) Gene Expression Assay for xenobiotic metabolism (CYP3A4) at 48 hours (AID 2283698)
Outline: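 CYP3A4 induction read by qNPA chemiluminescence after 48 h, with fresh dosing solutions on consecutive days, in cultured human hepatocytes (two donors). Vehicle 0.2% DMSO as baseline; microscopy-based cytotoxicity annotated yes/no alongside data.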

[8] = read-out: Cytochrome P450 2B6 (Homo sapiens) (UniProt P20813); experiment: CLD_CYP2B6_48hr: CellzDirect (CLD) Gene Expression Assay for xenobiotic metabolism (CYP2B6) at 48 hours (AID 2283699);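 further: actives raise transcript level above DMSO so potency reflects induction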
Outline: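 CYP2B6 transcript induction, read by quantitative nuclease protection (S1 digestion, chemiluminescent detection) 48 h after dosing, is fitted upward against 0.2% DMSO. Cultured human liver primary cells, two donor preparations, received fresh chemical daily over multiple concentrations.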

[9] = read-out: Cytochrome P450 2C19 (Homo sapiens) (UniProt P33261); experiment: CLD_CYP2C19_48hr: CellzDirect (CLD) Gene Expression Assay for xenobiotic metabolism (CYP2C19) at 48 hours (AID 2283700);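 further: fitted upward so actives raise CYP2C19 mRNA above the 0.2% DMSO vehicle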
Outline: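 CYP2C19 mRNA induction read by chemiluminescent quantitative nuclease protection assay after 48 h, with fresh compound added daily for two days to cultured human liver hepatocytes. Activity fitted upward against 0.2% DMSO vehicle.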

[10] = read-out: Cytochrome P450 2C9 (Homo sapiens) (UniProt P11712); experiment: CLD_CYP2C9_48hr: CellzDirect (CLD) Gene Expression Assay for xenobiotic metabolism (CYP2C9) at 48 hours (AID 2283701; active means hit-call score of the fitted dose curve at least 0.9, where 1 is the maximum; inactive means score below 0.9)
Outline: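 mRNA level measured by quantitative nuclease protection (S1 digestion, chemiluminescent detection) in lysates of human primary hepatocytes exposed 48 h with daily re-dosing. Induction fitted positively versus 0.2% DMSO; morphology-based cytotoxicity flagged yes/no.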

[11] = read-out: xenobiotic metabolism (CYP1A2), CYP1A2 (gene 1544); experiment: CLD_CYP1A2_48hr: CellzDirect (CLD) Gene Expression Assay for xenobiotic metabolism (CYP1A2) at 48 hours (AID 2283703)
Outline: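 Cytotoxicity was flagged yes/no from morphology, while CYP1A2 transcript induction was detected by qNPA chemiluminescence after a 48-hour exposure. Human primary hepatocyte cultures from separate donors received fresh dosing solutions daily over two days, with 0.2% DMSO as vehicle and baseline.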

[12] = read-out: Glyceraldehyde-3-phosphate dehydrogenase (Homo sapiens) (UniProt P04406); experiment: CLD_GAPDH_48hr: CellzDirect (CLD) Gene Expression Assay for Baseline Control (Glyceraldehyde 3-phosphate dehydrogenase) at 48 hours (AID 2283706);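 further: active means higher GAPDH mRNA than DMSO vehicle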
Outline: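 GAPDH baseline-control readout: qNPA chemiluminescent mRNA quantitation in human liver primary cells 48 h after daily dosing on two consecutive days, vehicle 0.2% DMSO; gain of signal fitted against DMSO, cytotoxicity flagged by phase-contrast morphology.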

[13] = read-out: organic anion transporter (SLCO1B1), SLCO1B1 (gene 10599); experiment: CLD_SLCO1B1_48hr: CellzDirect (CLD) Gene Expression Assay for organic anion transporter (SLCO1B1) at 48 hours (AID 2283707)
Outline: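 SLCO1B1 transcript quantified by qNPA with chemiluminescent readout after 48 h of once-daily chemical exposure. Cultured human primary hepatocytes came from two donors, with 0.2% DMSO vehicle; positive-direction fitting against DMSO, cytotoxicity flagged by morphology.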

[14] = read-out: alkyl and aryl transferase (GSTA2), GSTA2 (gene 2939); experiment: CLD_GSTA2_48hr: CellzDirect (CLD) Gene Expression Assay for alkyl and aryl transferase (GSTA2) at 48 hours (AID 2283708);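 further: active means mRNA induction above DMSO vehicle baseline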
Outline: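 GSTA2 mRNA quantified by qNPA chemiluminescence in human primary hepatocyte lysates after 48 h of daily fresh chemical dosing. Increases fitted against 0.2% DMSO vehicle baseline; cytotoxicity from morphology annotated yes/no.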

[15] = read-out: glucuronosyltransferase (UGT1A1), UGT1A1 (gene 54658); experiment: CLD_UGT1A1_48hr: CellzDirect (CLD) Gene Expression Assay for glucuronosyltransferase (UGT1A1) at 48 hours (AID 2283709);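 further: actives increase expression relative to DMSO so potency refers to induction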
Outline: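 Quantitative nuclease protection assay (chemiluminescent) for UGT1A1 mRNA at 48 h in human hepatocyte cultures from two donors, redosed daily with fresh solutions. Induction fitted relative to 0.2% DMSO; phase-contrast morphology annotated cytotoxicity.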

[16] = read-out: sulfotransferase (SULT2A), SULT2A1 (gene 6822); experiment: CLD_SULT2A_48hr: CellzDirect (CLD) Gene Expression Assay for sulfotransferase (SULT2A) at 48 hours (AID 2283710);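 further: hits raise SULT2A1 transcript above the 0.2% DMSO vehicle baseline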
Outline: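 SULT2A1 transcript measured by qNPA chemiluminescence in human primary hepatocyte cultures after 48 h, with fresh dosing solutions on two consecutive days; gain-of-signal fitting against 0.2% DMSO vehicle; cytotoxicity annotated from phase-contrast morphology.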

[17] = read-out: Broad substrate specificity ATP-binding cassette transporter ABCG2 (Homo sapiens) (UniProt Q9UNQ0); experiment: CLD_ABCG2_48hr: CellzDirect (CLD) Gene Expression Assay for ABC Transporter (ABCG2) at 48 hours (AID 2283704)
Outline: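 ABCG2 transcript measured at 48 h by quantitative nuclease protection (chemiluminescent) and fitted for increase relative to 0.2% DMSO. Hepatocyte cultures from separate donors got fresh compound daily over two days; morphology annotated cytotoxicity.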

[18] = read-out: xenobiotic metabolism (CYP1A1), CYP1A1 (gene 1543); experiment: CLD_CYP1A1_48hr: CellzDirect (CLD) Gene Expression Assay for xenobiotic metabolism (CYP1A1) at 48 hours (AID 2283705)
Outline: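 CYP1A1 transcript measured by quantitative nuclease protection (chemiluminescent) 48 h after two daily treatments of human hepatocyte cultures, versus 0.2% DMSO. Morphology-based cytotoxicity flags accompany data; two donor preparations used.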

Sequence of Cytochrome P450 3A4 (Homo sapiens) (P08684 whole entry, looked up): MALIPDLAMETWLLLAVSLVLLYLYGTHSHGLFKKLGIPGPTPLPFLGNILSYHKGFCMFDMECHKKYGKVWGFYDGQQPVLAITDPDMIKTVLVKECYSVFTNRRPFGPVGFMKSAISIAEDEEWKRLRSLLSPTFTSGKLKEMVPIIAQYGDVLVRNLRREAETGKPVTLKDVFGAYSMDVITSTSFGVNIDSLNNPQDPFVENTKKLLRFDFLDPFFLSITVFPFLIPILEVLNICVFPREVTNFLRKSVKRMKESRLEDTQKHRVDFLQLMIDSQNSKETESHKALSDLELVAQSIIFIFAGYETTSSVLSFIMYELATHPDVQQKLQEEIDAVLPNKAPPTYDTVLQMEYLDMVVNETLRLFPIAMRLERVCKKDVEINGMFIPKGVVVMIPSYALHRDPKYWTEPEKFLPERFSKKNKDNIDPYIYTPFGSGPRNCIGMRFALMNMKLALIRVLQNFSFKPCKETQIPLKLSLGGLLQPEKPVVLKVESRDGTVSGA
Sequence of Cytochrome P450 2C19 (Homo sapiens) (P33261 whole entry, looked up): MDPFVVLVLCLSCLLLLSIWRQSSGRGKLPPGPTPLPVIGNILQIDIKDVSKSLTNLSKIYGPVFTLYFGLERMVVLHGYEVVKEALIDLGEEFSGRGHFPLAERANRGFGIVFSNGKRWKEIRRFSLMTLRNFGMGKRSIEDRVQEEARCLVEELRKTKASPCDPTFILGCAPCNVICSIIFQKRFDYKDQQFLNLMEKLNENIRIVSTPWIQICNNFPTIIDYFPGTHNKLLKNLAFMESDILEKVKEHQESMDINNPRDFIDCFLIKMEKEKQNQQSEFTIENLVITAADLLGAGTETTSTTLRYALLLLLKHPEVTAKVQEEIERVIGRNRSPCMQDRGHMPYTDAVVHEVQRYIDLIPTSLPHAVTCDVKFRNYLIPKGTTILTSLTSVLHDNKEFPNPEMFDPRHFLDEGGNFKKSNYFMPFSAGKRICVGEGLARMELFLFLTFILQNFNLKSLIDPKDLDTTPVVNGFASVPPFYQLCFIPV
Sequence of Broad substrate specificity ATP-binding cassette transporter ABCG2 (Homo sapiens) (Q9UNQ0 whole entry, looked up): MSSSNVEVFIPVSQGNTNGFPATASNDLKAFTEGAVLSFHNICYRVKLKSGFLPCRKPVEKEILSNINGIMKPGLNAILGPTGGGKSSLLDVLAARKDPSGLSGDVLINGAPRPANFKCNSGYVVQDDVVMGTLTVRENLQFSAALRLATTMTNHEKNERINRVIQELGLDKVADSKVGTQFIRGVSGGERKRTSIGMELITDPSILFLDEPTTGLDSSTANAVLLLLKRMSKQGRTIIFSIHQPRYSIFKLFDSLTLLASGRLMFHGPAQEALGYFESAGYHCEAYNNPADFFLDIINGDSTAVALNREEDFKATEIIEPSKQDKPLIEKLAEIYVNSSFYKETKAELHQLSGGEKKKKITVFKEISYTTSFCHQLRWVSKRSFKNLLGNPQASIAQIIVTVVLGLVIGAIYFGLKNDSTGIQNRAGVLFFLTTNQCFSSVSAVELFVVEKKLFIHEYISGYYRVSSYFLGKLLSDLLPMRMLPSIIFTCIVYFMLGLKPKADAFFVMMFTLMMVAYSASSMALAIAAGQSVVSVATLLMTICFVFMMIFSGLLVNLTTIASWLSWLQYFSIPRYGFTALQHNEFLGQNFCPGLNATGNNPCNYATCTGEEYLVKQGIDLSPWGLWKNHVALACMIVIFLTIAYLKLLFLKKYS
Sequence of Glyceraldehyde-3-phosphate dehydrogenase (Homo sapiens) (P04406 whole entry, looked up): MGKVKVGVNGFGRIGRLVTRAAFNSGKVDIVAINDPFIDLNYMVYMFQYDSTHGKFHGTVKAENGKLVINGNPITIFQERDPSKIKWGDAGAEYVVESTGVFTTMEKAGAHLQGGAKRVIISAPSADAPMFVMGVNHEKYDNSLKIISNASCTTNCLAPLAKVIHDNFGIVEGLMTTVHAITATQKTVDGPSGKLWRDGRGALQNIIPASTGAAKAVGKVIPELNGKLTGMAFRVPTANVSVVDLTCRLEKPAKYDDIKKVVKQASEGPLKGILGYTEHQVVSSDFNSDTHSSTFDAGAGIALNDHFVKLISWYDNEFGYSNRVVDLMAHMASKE

Structure (SMILES): ClC1=C(Cl)[C@]2(Cl)[C@@H]3[C@H]4C[C@H]([C@@H]5O[C@H]45)[C@@H]3[C@@]1(Cl)C2(Cl)Cl
- AC50 [1]: 60.9 µM (active)
- AC50 [2]: 78.7 µM (active)
- AC50 [3]: 72.4 µM (active)

Structure (SMILES): C=CC(=O)NCNC(=O)C=C
- AC50 [1]: 65.6 µM (active)
- AC50 [2]: 81.3 µM (active)
- AC50 [3]: 73.2 µM (active)

Structure (SMILES): CCSC(=O)N(CC)C1CCCCC1
- outcome [4]: inactive
- outcome [5]: inactive
- outcome [6]: inactive
- AC50 [7]: 0.000988 µM (active)
- AC50 [8]: 0.000515 µM (active)
- outcome [9]: inactive
- outcome [10]: inactive
- outcome [11]: inactive
- outcome [12]: inactive
- outcome [13]: inactive
- AC50 [14]: 7.96 µM (active)
- outcome [15]: inactive
- outcome [16]: inactive
- outcome [1]: inactive
- AC50 [2]: 32.1 µM (active)
- AC50 [3]: 35.2 µM (active)

Structure (SMILES): CCC(=O)O[C@H]1CC[C@H]2[C@@H]3CCC4=CC(=O)CC[C@]4(C)[C@H]3CC[C@]12C
- AC50 [1]: 29.5 µM (active)
- AC50 [2]: 20.6 µM (active)
- AC50 [3]: 28.6 µM (active)

Structure (SMILES): Sc1ccccc1
- outcome [3]: inactive

Structure (SMILES): Clc1ccc(C(c2ccccc2Cl)C(Cl)(Cl)Cl)cc1 (centres undefined)
- AC50 [1]: 79.3 µM (active)
- AC50 [2]: 54.5 µM (active)
- AC50 [3]: 69.9 µM (active)

Structure (SMILES): CCOCCOC(C)=O
- outcome [1]: inactive
- outcome [2]: inactive

Structure (SMILES): COS(=O)(=O)OC
- outcome [1]: inactive
- outcome [2]: inactive

Structure (SMILES): ClC1=C(Cl)[C@]2(Cl)[C@@H]3[C@@H]4C[C@@H]([C@H]5O[C@@H]45)[C@@H]3[C@@]1(Cl)C2(Cl)Cl
- outcome [1]: inactive
- outcome [2]: inactive

Structure (SMILES): C1CC2OC2CC1C1CO1 (centres undefined)
- AC50 [1]: 79.3 µM (active)
- AC50 [2]: 47 µM (active)
- AC50 [3]: 66.1 µM (active)

Structure (SMILES): O=NN(c1ccccc1)c1ccccc1
- outcome [1]: inactive
- outcome [2]: inactive
- outcome [3]: inactive

Structure (SMILES): CCC(C)c1cc([N+](=O)[O-])cc([N+](=O)[O-])c1O (centres undefined)
- outcome [1]: inactive
- outcome [2]: inactive
- outcome [3]: inactive

Structure (SMILES): CCC(C)(CC)c1cc(NC(=O)c2c(OC)cccc2OC)on1
- outcome [4]: inactive
- outcome [5]: inactive
- AC50 [7]: 0.126 µM (active)
- AC50 [8]: 0.26 µM (active)
- outcome [10]: inactive
- AC50 [11]: 4.25 µM (active)
- outcome [17]: inactive
- AC50 [18]: 3.98 µM (active)
- outcome [13]: inactive
- outcome [14]: inactive
- AC50 [15]: 0.498 µM (active)
- AC50 [16]: 3.78 µM (active)

Structure (SMILES): Clc1ccc(C(Cl)(Cl)Cl)cc1
- AC50 [1]: 94.7 µM (active)
- AC50 [2]: 77.8 µM (active)
- AC50 [3]: 86.5 µM (active)

Reference: PubChem BioAssay (EPA / NIEHS)
